Screening results (PubChem BioAssay)
IL1B secr inh – inflammasome signaling inhibition, IL-1 beta readout; THP-1 LPS/ATP IL-1B secretion, AlphaLISA, 16 h; stronger effect = lower value; activity change, % at 57.5 µM; 360,000 tested, 4.7% active; in the data active = activity change below about -50%; inconclusive = mostly about -30% to -49%
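THP-1 cells pretreated 1 hr with compounds (up to 57.5 uM final), then stimulated with LPS (250 ng/mL final) plus ATP (1.25 mM final); secreted IL-1B measured by AlphaLISA after 16 hr, decreased signal indicating inhibition.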
KB-3-1 cytotox – KB-3-1 parental cell cytotoxicity. KB-3-1 viability, CellTiter-Glo ATP luminescence, 72 h. Potency, µM (titrated, usually from 46.1 µM), actives largely listed as cytotoxic. 400,000 tested, 1.4% active. AID 1347075; also: nearly all actives have a fitted effect of over 60% in size
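Here the drug-naive KB-3-1 line serves as comparator for MDR sub-line selectivity; cells received compound titrations, 72 h at 37 °C, then CellTiter-Glo readout.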
MCF10A rereplic – induces DNA re-replication in MCF 10a normal breast cells; Potency, µM (series often up to 46.1 µM), most hits filed as activators; 350,000 tested, 2.9% active; MCF 10A DNA re-replication, Hoechst nuclear intensity, 48 h; AID 624296; also: nearly all actives have a fitted effect of over 50% in size
SW480 rereplic – DNA re-replication induction in SW480 cells. AID 624297. SW480 DNA re-replication, Hoechst DNA content imaging, 48 h. 340,000 tested, 1.8% active. Potency, µM (titrated, usually from 46.1 µM), most hits filed as activators; also: nearly all actives have a fitted effect of over 55% in size
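First, 250 cells per well were seeded. Next, compound or vehicle (23 nL) was pinned in, plates sat 48 hr at 37 C. Finally Hoechst was added for 40 min before fluorescence scanning.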
KB-V1 cytotox – kills drug-selected multidrug resistant KB-V1 cells; KB-V1 MDR cells viability, CellTiter-Glo, 72 h; Potency, µM (doses to about 46.1 µM), most hits filed as cytotoxic; 400,000 tested, 3.4% active; AID 1347076; also: nearly all actives have a fitted effect of over 60% in size
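Cytotoxicity toward P-gp-expressing KB-V1 cells was determined as loss of CellTiter-Glo luminescence after 72 h at 37 degrees C. Compounds were tested in quantitative HTS format across a concentration range, with curves fitted to normalized data.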
Large screens that a line does not name were inactive; ! = not active in a repeat. The list is not random: actives were taken first. Their share in the collection is about 9.9%. Unless noted, calls follow the shape of the dose curve; as a rule, active = well fitted curve in the direction sought with a large enough effect; inconclusive = small, poorly fitted or top-dose-only effect, or another doubt; inactive = no such curve, though single readings can be large; an effect the other way counts as inactive or inconclusive.

CCOC(=O)C(=O)Nc1nccs1	none
Cc1cc(C)c2[nH]c(C(=O)Nc3ccc(F)cc3Br)cc2c1	none
C=C(C)c1cccc(C(C)(C)NC(=O)Nc2ccc(OC)cc2)c1	none
COc1cccc(/C=C2\SC(=S)N(CC(=O)N(C)C3CCS(=O)(=O)C3)C2=O)c1 (stereo not drawn)	MCF10A rereplic inconclusive, SW480 rereplic inconclusive
c1ccc(-n2cnc3cc(NCc4cccs4)ccc32)cc1	KB-3-1 cytotox inconclusive, MCF10A rereplic inconclusive, SW480 rereplic 13µM, KB-V1 cytotox 10µM
O=c1c2cc(Cl)cc(Cl)c2nc2n1CCC2	MCF10A rereplic inconclusive
CN1CCN(CCCN2c3ccccc3Sc3ccc(S(=O)(=O)N(C)C)cc32)CC1	IL1B secr inh -105.6, MCF10A rereplic inconclusive, KB-V1 cytotox 20.6µM
Cc1c(C(=O)NN2CCCCC2)nn(-c2ccc(Cl)cc2Cl)c1-c1ccc(Cl)cc1	MCF10A rereplic 13µM (no result: IL1B secr inh, KB-3-1 cytotox, KB-V1 cytotox)
Cc1cc(/C=c2\sc3nc4ccccc4n3c2=O)c(C)n1-c1ccc(C(=O)O)cc1	KB-3-1 cytotox inconclusive, MCF10A rereplic inconclusive, KB-V1 cytotox inconclusive
COc1ccc(N(C(=O)CCl)C(C(=O)NC2CCCCC2)c2cccnc2)cc1 (stereo not drawn)	IL1B secr inh -102, KB-3-1 cytotox 10µM, MCF10A rereplic 18µM, SW480 rereplic inconclusive, KB-V1 cytotox 21µM
CCOc1ccccc1Nc1nc(-c2cccnc2)cs1	IL1B secr inh -59, KB-V1 cytotox inconclusive
CCCN(CCC)CCCNC(=O)c1cc2cc3ccc(OC)cc3nc2o1	IL1B secr inh -78
COc1ccc(/C(C)=N/Nc2nc3ccccc3nc2C)cc1	KB-3-1 cytotox 14.6µM, MCF10A rereplic 14.6µM, SW480 rereplic 18.4µM
Cc1cc(C)n2nc(SC(C)C(=O)N3CCCC3)nc2n1 (stereo not drawn)	none
COc1ccc(N(CC(=O)NCCSCc2ccc(C)cc2)S(=O)(=O)c2ccccc2)cc1	KB-3-1 cytotox inconclusive, MCF10A rereplic inconclusive, KB-V1 cytotox 6.5µM
Cc1nc(NC(=O)CCN2C(=O)C3CC=CCC3C2=O)sc1C (stereo not drawn)	none
Cc1cccc(CSc2nc3c(c(=O)[nH]2)C(c2cccc(O)c2)CC(=O)N3)c1 (stereo not drawn)	KB-3-1 cytotox inconclusive (no result: IL1B secr inh, MCF10A rereplic, SW480 rereplic)
CN1CCN(C(=O)CCCN2C(=O)/C(=C/c3ccc(Cl)cc3)SC2=S)CC1	KB-3-1 cytotox inconclusive, MCF10A rereplic inconclusive, KB-V1 cytotox inconclusive
Cc1cccc(OCC(=O)N/N=C\c2cc3c(cc2[N+](=O)[O-])OCO3)c1C	none
CCOC(=O)/C=C/C(=O)Nc1nccs1	IL1B secr inh -86, MCF10A rereplic 18µM, SW480 rereplic inconclusive
CCOC(=O)C1=C(COC(=O)/C=C/c2ccc(OC)c(OC)c2)NC(=O)NC1C (stereo not drawn)	none
O=C(Nc1cccnc1)c1ccc2nc(-c3ccccc3)c(-c3ccccc3)nc2c1	MCF10A rereplic inconclusive, KB-V1 cytotox inconclusive
Cc1csc(NC(=O)CCCSc2nc3ccccc3s2)n1	MCF10A rereplic 18µM, KB-V1 cytotox inconclusive
O=C(Nc1ccncc1)Nc1ccncc1	none
CCOc1ccc(NC(=O)CCN2CCN(S(=O)(=O)c3ccc(Cl)cc3)CC2)cc1	none
COc1ccc(CCNC(=O)c2ccc(COc3ccccc3OC)o2)cc1	none
COc1ccc(C(=O)CC2(O)C(=O)N(Cc3cccc(C(F)(F)F)c3)c3ccccc32)cc1 (stereo not drawn)	KB-3-1 cytotox inconclusive, KB-V1 cytotox 15µM (no result: IL1B secr inh, MCF10A rereplic, SW480 rereplic)
O=C(NCCOc1nc(N2CCCCC2)nc(N2CCCCC2)n1)Nc1ccccc1	IL1B secr inh -63, KB-V1 cytotox inconclusive
CCN1CCN(C(=O)C(C)Sc2nc3nc(C)cc(C)n3n2)CC1 (stereo not drawn)	IL1B secr inh -51
CCC[C@H]1CN(c2ccc(Br)cc2)C(=O)[C@@H]1CC(=O)Nc1ccc(OC)cc1	IL1B secr inh inconclusive (no result: MCF10A rereplic, SW480 rereplic)
O=C(COc1ccc(C(=O)NCC2CCCO2)cc1)Nc1cccc(C(F)(F)F)c1 (stereo not drawn)	none
Cc1cccc(N2CCN(C(=S)c3ccc(-c4ccccc4[N+](=O)[O-])o3)CC2)c1	KB-3-1 cytotox 16µM, MCF10A rereplic inconclusive, SW480 rereplic inconclusive, KB-V1 cytotox inconclusive
Cc1ccc(N(CCC#N)C(=O)COC(=O)C2CCN(S(=O)(=O)c3ccc4c(c3)OCCO4)CC2)cc1	none
CC(=O)c1ccccc1NS(C)(=O)=O	none
CCOC(=O)C1=C(c2ccccc2)NC(SCC(=O)Nc2cccc(C)c2)=C(C#N)C1c1ccco1 (stereo not drawn)	MCF10A rereplic inconclusive, SW480 rereplic 18µM, KB-V1 cytotox 15µM
CC(=O)Nc1ccc(NC(=O)CN(C)S(=O)(=O)c2ccc3nc(C)sc3c2)cc1	KB-V1 cytotox inconclusive
COc1cccc(C(=O)C2CN(c3ccccc3)CC2c2ccc(Cl)cc2)c1 (stereo not drawn)	IL1B secr inh inconclusive, SW480 rereplic inconclusive, KB-V1 cytotox 16µM
COc1ccc(C2CC(c3cccs3)=NN2S(=O)(=O)c2ccc(C)cc2)cc1 (stereo not drawn)	none
CS(=O)(=O)c1ccc(Sc2nc3ccccc3s2)c([N+](=O)[O-])c1	IL1B secr inh -121, MCF10A rereplic inconclusive, SW480 rereplic 7.3µM, KB-V1 cytotox inconclusive
Nc1ccccc1SC(CC(=O)c1ccccc1)c1cccc([N+](=O)[O-])c1 (stereo not drawn)	IL1B secr inh -104, KB-3-1 cytotox inconclusive, KB-V1 cytotox inconclusive (no result: MCF10A rereplic, SW480 rereplic)
COc1ccc(CC(N)c2csc(Nc3ncccn3)n2)cc1 (stereo not drawn)	none (no result: MCF10A rereplic, SW480 rereplic)
O=C(NCc1ccccc1)c1onc(CSc2ccc(F)cc2)c1C(=O)NCc1ccccc1	none
Cc1cc(C(F)(F)F)c(C#N)c(SCC(=O)Nc2nc3ccccc3s2)n1	MCF10A rereplic inconclusive, KB-V1 cytotox inconclusive (no result: SW480 rereplic)
Cc1ccc(C2(c3ccc(C)cc3)CC2C(=O)Nc2ccc([N+](=O)[O-])cc2O)cc1 (stereo not drawn)	IL1B secr inh -73, KB-3-1 cytotox inconclusive, MCF10A rereplic inconclusive, KB-V1 cytotox 15µM
c1nc(SSc2ncnc3nc[nH]c23)c2[nH]cnc2n1	IL1B secr inh inconclusive, KB-3-1 cytotox 5.2µM, MCF10A rereplic inconclusive, SW480 rereplic inconclusive, KB-V1 cytotox 2.3µM
CN(C)S(=O)(=O)c1cccc(-c2cn3ccccc3n2)c1	none
COc1ccc(NC(=O)CSc2ncc(-c3ccc(F)cc3)n2Cc2ccco2)cc1	IL1B secr inh -62, MCF10A rereplic inconclusive
COc1ccc(C(=O)C(=O)c2ccc(OCCO)cc2)cc1	none
COCCNc1nc(NCc2ccc(NC(C)=O)cc2)c2sc(-c3ccccc3)cc2n1	KB-3-1 cytotox inconclusive, KB-V1 cytotox inconclusive (no result: MCF10A rereplic, SW480 rereplic)
CCCCc1c(C)nc(Nc2ccc(OC)cc2)[nH]c1=O	SW480 rereplic inconclusive, KB-V1 cytotox 23.1µM
Cc1ccc(-n2nc3c(=O)n(CCCC(=O)N4CCC(C(N)=O)CC4)nc(C)c3c2C)cc1	none
c1ccc(CCNc2nc(-c3ccccn3)nc3ccccc23)cc1	IL1B secr inh -101, KB-3-1 cytotox 12µM, SW480 rereplic inconclusive
COc1cccc(CNC(=O)COC(=O)c2nc(Cl)c(Cl)c(Cl)c2Cl)c1	IL1B secr inh -101, KB-3-1 cytotox inconclusive, MCF10A rereplic 7.3µM, SW480 rereplic 12µM
CC(C)CCNC(=O)Cc1ccc(Nc2nc(=S)[nH]c3ccccc23)cc1	IL1B secr inh -65
COC(=O)c1ccc(NC(=O)CC(=O)Nc2ccc(C(=O)OC)cc2)cc1	MCF10A rereplic 15µM
